# From PubChem BioAssay (NCATS)
# Values without a mark were called inactive. Records with an inconclusive call do not appear. Where a call stands in place of a potency, no number is given. Active and inactive are the calls of the source. Unless noted, calls follow the shape of the dose curve; as a rule, active = well fitted curve in the direction sought with a large enough effect; inconclusive = small, poorly fitted or top-dose-only effect, or another doubt; inactive = no such curve, though single readings can be large; an effect the other way counts as inactive or inconclusive.
# How the values were obtained:
# [1] = biological target: Lysosomal acid glucosylceramidase (Homo sapiens) (UniProt P04062); assay: Glucocerebrosidase-p2 (AID 348; in the data active = potency below about 10 µM; also: potency is read from the fitted curve at half-maximal effect); conditions: purified GBA, blue fluorogenic substrate, 40 min
# In short: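 Normal human glucocerebrosidase (0.2 nM) with blue fluorogenic substrate (80 uM final) in citrate/phosphate pH 5.9 with 10mM sodium taurocholate, 0.01% tween-20; 40 min RT, NaOH/glycine stop; fluorescence Ex 365/Em 440; AC50 from a titration from 0.6 nM upwards.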
# [2] = AP1 Signaling Pathway (AID 357; active = well fitted curve in either direction with a large enough effect, not every such curve was filed as active); conditions: ME-180 AP-1-bla reporter, EGF-induced, beta-lactamase ratio, 5 h; at 7.69 µM (top of the series) unless noted
# In short: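 AP-1-bla ME-180 cells with beta-lactamase reporter under AP-1 response element, stimulated with EC50 EGF; compounds titrated, 5 hours at 37 degrees Celsius. CCF4 read at 460/530 nm ratio; positive and negative modulators judged by AC50.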
# [3] = biological target: Cytochrome P450 1A2 (Homo sapiens) (UniProt P05177); assay: p450-cyp1a2 (AID 410; calls by dose curve; also: potency is read from the fitted curve at half-maximal effect); conditions: recombinant CYP1A2, luciferin-ME demethylation, luminescence; series mostly up to 57 µM
# In short: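 20nM CYP1A2, 100uM Luciferin-ME (=Km), 100mM KPO4; cpd 10 min RT; +NADPH regen, 60 min RT; stop/detect 20 min; luminescence. Normalized to furafylline 57 uM = full inhibition.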
# [4] = NFAT Signaling Pathway (AID 444; active = well fitted curve in either direction with a large enough effect, not every such curve was filed as active;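 also: carbachol stimulus at about its EC50 of 1 µM final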); conditions: Jurkat NFAT-bla M1, carbachol, beta-lactamase ratio, 5 h; at 7.69 µM (top of the series) unless noted
# In short: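 Jurkat cells carrying an NFAT-driven β-lactamase reporter and co-transfected muscarinic M1 receptor were treated with compound plus carbachol (1 uM final, an EC50 level) for 5 h at 37 °C. CCF4 loading followed for 1 h at RT; 460/530 nm ratio gave %activity.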
# [5] = Stat Signaling Pathway (AID 446; active = well fitted curve in either direction with a large enough effect, not every such curve was filed as active;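 also: ME-180 cervical cancer cells given 40 pM IL-6 alongside compound; SIE-controlled beta-lactamase reporter measured as 460/530 nm FRET emission ratio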); conditions: ME-180 (cervical carcinoma) SIE beta-lactamase reporter, IL-6 stimulated, 5 h; at 7.69 µM (top of the series) unless noted
# In short: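 Overnight-plated ME-180 cells bearing a STAT Inducible Element beta-lactamase reporter; 5 h co-exposure to compound and 40 pM IL-6; values normalized to 300 pM IL-6 and 125 nM JAK inhibitor controls.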
# [6] = biological target: Glucocorticoid receptor (Homo sapiens) (UniProt P04150); assay: GR-EFC Redistribution (AID 451; calls by dose curve; also: potency is read from the fitted curve at half-maximal effect); conditions: CHO-K1 GR-EFC translocation, beta-gal luminescence, 2 h
# In short: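 CHO-K1 cells stably expressing nuclear-localized β-gal enzyme acceptor and GR fused C-terminally to the enzyme donor fragment; ligand-driven nuclear translocation restores β-gal by complementation. Compounds titrated up to 46 uM final, 2 h at 37 °C; luminescence read.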
# [7] = biological target: Mitogen-activated protein kinase 10 (Mus musculus) (UniProt Q61831); assay: JNK3 AlphaScreen Assay (AID 530; active = well fitted curve in either direction with a large enough effect, not every such curve was filed as active;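 also: kinase came from lysate of stimulated human HepG2 cells; signal reports phosphorylation of biotinylated GST-cJun 1-79 at Ser73 with 10 µM ATP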); conditions: JNK3 lysate, c-Jun phosphorylation; series mostly up to 57.1 µM
# In short: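 Biotinylated GST-cJun(1-79) served as substrate for JNK3 in HepG2 lysates stimulated with IL-1beta and TNF-alpha. ATP was 10 uM final, pH 7.6. Ser73 phosphorylation was quantified by AlphaScreen (680 nm excitation).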
# [8] = biological target: Cytochrome P450 3A4 (Homo sapiens) (UniProt P08684); assay: qHTS Assay for Activators of Cytochrome P450 3A4 (AID 885); conditions: recombinant CYP3A4, Luciferin-PPXE luminescence, 60 min; series mostly up to 57.1 µM; also: nearly all actives have a fitted effect of over 65% in size
# In short: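 Using 20nM recombinant human CYP3A4 in potassium phosphate (200mM), substrate Luciferin-PPXE at 25uM, luminescent luciferin detection followed a 60-min RT NADPH reaction; data scaled to 57 uM ketoconazole.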
# [9] = biological target: Dual specificity protein kinase CLK4 (Homo sapiens) (UniProt Q9HAZ1); assay: qHTS Assay for Inhibitors of CDC-like Kinase 4 (Kinase-Glo Assay) (AID 1770); conditions: recombinant Clk4, Kinase-Glo ATP depletion luminescence; series mostly up to 66.7 µM; also: nearly all actives have a fitted effect of over 65% in size; also: potency is read from the fitted curve at half-maximal effect
# In short: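 Recombinant human Clk4 (25 nM) phosphorylated RS repeat peptide (100 uM) with 1 uM ATP in Tris pH 7.5/MgCl2/EGTA/DTT/Triton buffer for 4.5 h at room temperature. Residual ATP was quantified by Kinase-Glo luciferase luminescence.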
# [10] = biological target: Dual specificity protein kinase CLK4 (Homo sapiens) (UniProt Q9HAZ1); assay: qHTS Assay for Inhibitors of CDC-like Kinase 4 (ADP-FP Assay) (AID 1795); conditions: Transcreener ADP fluorescence polarization; series mostly up to 50 µM; also: nearly all actives have a fitted effect of over 60% in size; also: potency is read from the fitted curve at half-maximal effect
# In short: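 Recombinant human Clk4 (6.25 nM) phosphorylated RS repeat peptide (100 uM) with 1 uM ATP in Tris pH 7.5/MgCl2/EGTA/DTT/Triton buffer for one hour. ADP was quantified by Transcreener competitive fluorescence polarization against an ADP calibration curve.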
# [11] = biological target: Ubiquitin carboxyl-terminal hydrolase 1 (Homo sapiens) (UniProt O94782); assay: Inhibitors of USP1/UAF1: Pilot qHTS (AID 504865); conditions: purified USP1/UAF1, Ub-rhodamine cleavage fluorescence; series mostly up to 54.9 µM;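 also: rhodamine fluorescence freed from ubiquitin-rhodamine substrate followed over time; top concentration of the series differs between compounds; nearly all actives have a fitted effect of over 35% in size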
# In short: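 USP1/UAF1 complex (1nM) preincubated with compound 15 min at room temperature, then Ub-Rho substrate (150nM final) added. Fluorescence read kinetically at 480/540 nm, 6 reads every 60 seconds. Buffer: 50mM HEPES pH 7.8, 0.5mM EDTA, 0.1 mg/ml BSA, 1mM TCEP, 0.01% Tween-20.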
# [12] = Primary qHTS for small molecule stabilizers of the endoplasmic reticulum resident proteome: Secreted ER Calcium Modulated Protein (SERCaMP) assay (AID 1508630); conditions: SH-SY5Y GLuc-SERCaMP (Gaussia luciferase released on ER calcium loss) secretion, thapsigargin, luminescence; series mostly up to 38.4 µM
# In short: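 The SH-SY5Y reporter protocol was run at 3 concentrations up to 38.3 uM (primary) or 11 concentrations (follow-up): 16 h compound, 100 nM thapsigargin for 4 h, then extracellular luciferase luminescence.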
# [13] = biological target: Rap guanine nucleotide exchange factor 3 (Homo sapiens) (UniProt O95398); assay: Confirmatory qHTS for agonist of cAMP-regulated guanine nucleotide exchange factor 3 (EPAC1) (AID 1645881); conditions: EPAC1 Rap1B BODIPY-GDP exchange fluorescence; series mostly up to 154 µM;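 also: EPAC1 catalysed release of BODIPY-GDP from Rap1B seen as fluorescence loss; nearly all actives have a fitted effect of over 75% in size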
# [14] = biological target: Rap guanine nucleotide exchange factor 4 (Homo sapiens) (UniProt Q8WZA2); assay: Confirmatory qHTS for agonist of cAMP-regulated guanine nucleotide exchange factor 4 (EPAC2) (AID 1645884); conditions: EPAC2 GEF activity, Rap1B-BODIPY-GDP fluorescence; series mostly up to 154 µM;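 also: nucleotide exchange releases bodipy-GDP from Rap1 and this lowers its fluorescence; nearly all actives have a fitted effect of over 65% in size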
# [15] = biological target: Glucocorticoid receptor (Homo sapiens) (UniProt P04150); assay: GR-GFP Redistribution (AID 450;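 active = compounds whose dose series gives a full or clear partial fitted curve of increased nuclear translocation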; also: potency is read from the fitted curve at half-maximal effect); conditions: U2OS GR-GFP nuclear translocation, laser cytometry, 2 h
# [16] = biological target: 3',5'-cyclic-AMP phosphodiesterase 4B (Homo sapiens) (UniProt Q07343); assay: qHTS Assay for Inhibitors of PDE-IV (AID 607; active = well fitted activation curve with a large enough effect in the main read-out, with a control signal flat, not every such curve was filed as active); conditions: HEK293 ACTOne CNG channel cells, membrane potential fluorescence; series mostly up to 22.9 µM
# In short: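 Live HEK293 cells with a modified cyclic nucleotide-gated (CNG) channel report intracellular cAMP via membrane-potential dye fluorescence (ex 535/em 590 nm). Endogenous PDE-IV was targeted. Compounds were tested at up to 22.9 uM final; RO 20-1724 100 uM served as control.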
# [17] = biological target: Cytochrome P450 3A4 (Homo sapiens) (UniProt P08684); assay: qHTS Assay for Inhibitors and Substrates of Cytochrome P450 3A4 (AID 884); conditions: recombinant CYP3A4, Luciferin-PPXE luminescence; series mostly up to 57.1 µM; also: potency is read from the fitted curve at half-maximal effect; nearly all actives have a fitted effect of over 50% in size
# In short: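 Luminescent readout of luciferin produced by CYP3A4 (20 nM) dealkylation of Luciferin-PPXE, 25 uM (its KM). NADPH-driven reaction ran 60 min at RT after 10 min compound preincubation; data scaled to 57 uM ketoconazole as 100% inhibition.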
# [18] = biological target: Rap guanine nucleotide exchange factor 3 (Homo sapiens) (UniProt O95398); assay: Confirmatory qHTS for antagonist of cAMP-regulated guanine nucleotide exchange factor 3 (EPAC1) (AID 1645880); conditions: EPAC1 Rap1B-BODIPY-GDP exchange, fluorescence; series mostly up to 115 µM; also: nearly all actives have a fitted effect of over 55% in size
# In short: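 Released BODIPY-GDP fluoresces less than Rap1-bound BODIPY-GDP; the signal is followed at 480/540 nm at 5-min intervals over 30 min, after 5 min at room temperature. Reactions contain 100 nM EPAC1, 250 nM RAP1B-BODIPY-GDP and 50 uM GDP; results are normalized to ATA and DMSO.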
# [19] = biological target: Rap guanine nucleotide exchange factor 4 (Homo sapiens) (UniProt Q8WZA2); assay: Confirmatory qHTS for antagonist of cAMP-regulated guanine nucleotide exchange factor 4 (EPAC2) (AID 1645885); conditions: EPAC2 Rap1B-BODIPY-GDP exchange fluorescence, biochemical; series mostly up to 114 µM; also: nearly all actives have a fitted effect of over 25% in size
# Chain of Glucocorticoid receptor (Homo sapiens) (P04150 whole entry, looked up, the tested form may be a part): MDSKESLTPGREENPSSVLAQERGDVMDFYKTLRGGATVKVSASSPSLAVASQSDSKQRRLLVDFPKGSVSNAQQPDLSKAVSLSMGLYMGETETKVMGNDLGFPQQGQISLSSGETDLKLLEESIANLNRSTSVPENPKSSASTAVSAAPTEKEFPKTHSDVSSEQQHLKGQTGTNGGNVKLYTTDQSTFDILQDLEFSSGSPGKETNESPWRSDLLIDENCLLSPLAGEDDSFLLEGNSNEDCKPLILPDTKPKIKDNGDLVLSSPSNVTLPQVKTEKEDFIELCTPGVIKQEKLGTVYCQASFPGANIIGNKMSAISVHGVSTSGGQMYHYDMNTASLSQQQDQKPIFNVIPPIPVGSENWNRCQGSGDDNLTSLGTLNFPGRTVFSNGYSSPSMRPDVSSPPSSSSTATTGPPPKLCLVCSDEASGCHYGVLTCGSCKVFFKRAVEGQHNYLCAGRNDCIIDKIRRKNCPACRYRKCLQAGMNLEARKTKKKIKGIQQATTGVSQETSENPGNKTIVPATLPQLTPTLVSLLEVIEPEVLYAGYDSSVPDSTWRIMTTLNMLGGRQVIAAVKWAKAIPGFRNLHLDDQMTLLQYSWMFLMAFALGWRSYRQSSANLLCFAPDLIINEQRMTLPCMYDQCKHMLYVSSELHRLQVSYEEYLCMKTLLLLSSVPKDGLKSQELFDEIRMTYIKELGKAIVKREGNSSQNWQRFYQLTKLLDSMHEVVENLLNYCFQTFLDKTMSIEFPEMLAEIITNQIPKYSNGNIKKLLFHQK
# Chain of Ubiquitin carboxyl-terminal hydrolase 1 (Homo sapiens) (O94782 whole entry, looked up): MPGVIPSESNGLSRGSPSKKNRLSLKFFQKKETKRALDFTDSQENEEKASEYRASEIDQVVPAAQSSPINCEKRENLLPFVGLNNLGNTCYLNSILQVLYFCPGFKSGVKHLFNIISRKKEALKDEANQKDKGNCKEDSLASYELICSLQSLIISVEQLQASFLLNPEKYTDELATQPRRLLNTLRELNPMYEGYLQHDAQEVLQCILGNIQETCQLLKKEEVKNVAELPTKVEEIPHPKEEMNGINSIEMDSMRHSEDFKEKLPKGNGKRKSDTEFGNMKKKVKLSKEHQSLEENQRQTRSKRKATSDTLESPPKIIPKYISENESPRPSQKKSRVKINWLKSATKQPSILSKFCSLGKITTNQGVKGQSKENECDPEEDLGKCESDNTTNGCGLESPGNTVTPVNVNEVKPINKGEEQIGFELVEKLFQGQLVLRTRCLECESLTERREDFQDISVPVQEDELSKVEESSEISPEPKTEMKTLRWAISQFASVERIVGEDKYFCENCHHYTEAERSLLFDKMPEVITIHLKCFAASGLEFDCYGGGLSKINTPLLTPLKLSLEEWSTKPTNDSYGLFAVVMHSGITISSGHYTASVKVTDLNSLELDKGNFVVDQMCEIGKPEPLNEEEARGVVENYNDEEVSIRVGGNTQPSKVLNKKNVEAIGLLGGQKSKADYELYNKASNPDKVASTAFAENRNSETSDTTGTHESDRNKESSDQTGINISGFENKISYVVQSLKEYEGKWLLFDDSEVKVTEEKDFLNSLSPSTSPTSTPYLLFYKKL
# Chain of Cytochrome P450 3A4 (Homo sapiens) (P08684 whole entry, looked up): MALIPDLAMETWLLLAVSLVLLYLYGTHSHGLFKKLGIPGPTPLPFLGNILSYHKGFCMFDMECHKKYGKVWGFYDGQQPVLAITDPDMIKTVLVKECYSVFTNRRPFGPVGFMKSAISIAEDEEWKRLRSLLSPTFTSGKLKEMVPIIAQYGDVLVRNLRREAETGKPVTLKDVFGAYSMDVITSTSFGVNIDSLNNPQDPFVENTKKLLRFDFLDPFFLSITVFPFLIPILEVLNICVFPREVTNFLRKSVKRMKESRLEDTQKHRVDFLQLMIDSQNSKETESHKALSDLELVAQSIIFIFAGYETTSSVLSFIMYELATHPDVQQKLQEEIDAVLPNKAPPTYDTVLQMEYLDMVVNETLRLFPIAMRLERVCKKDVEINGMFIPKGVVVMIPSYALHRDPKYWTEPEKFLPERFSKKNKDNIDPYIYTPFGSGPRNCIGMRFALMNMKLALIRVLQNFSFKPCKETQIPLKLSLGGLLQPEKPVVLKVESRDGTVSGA
# Chain of Lysosomal acid glucosylceramidase (Homo sapiens) (P04062 whole entry, looked up): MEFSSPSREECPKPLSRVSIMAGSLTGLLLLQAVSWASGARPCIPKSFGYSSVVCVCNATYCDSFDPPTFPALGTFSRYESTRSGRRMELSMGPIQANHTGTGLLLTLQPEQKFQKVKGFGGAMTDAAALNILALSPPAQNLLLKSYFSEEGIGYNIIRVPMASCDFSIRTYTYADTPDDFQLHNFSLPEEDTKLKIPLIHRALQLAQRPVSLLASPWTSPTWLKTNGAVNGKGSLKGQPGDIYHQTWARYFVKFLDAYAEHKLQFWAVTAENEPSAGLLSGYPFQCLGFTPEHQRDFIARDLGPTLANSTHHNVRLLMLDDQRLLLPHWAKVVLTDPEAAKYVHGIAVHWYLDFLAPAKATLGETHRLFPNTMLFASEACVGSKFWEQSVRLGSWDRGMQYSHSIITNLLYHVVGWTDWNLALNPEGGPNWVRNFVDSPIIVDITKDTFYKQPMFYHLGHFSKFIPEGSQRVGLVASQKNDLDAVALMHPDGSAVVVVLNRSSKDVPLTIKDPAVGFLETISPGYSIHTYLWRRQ
# Chain of Rap guanine nucleotide exchange factor 3 (Homo sapiens) (O95398 whole entry, looked up): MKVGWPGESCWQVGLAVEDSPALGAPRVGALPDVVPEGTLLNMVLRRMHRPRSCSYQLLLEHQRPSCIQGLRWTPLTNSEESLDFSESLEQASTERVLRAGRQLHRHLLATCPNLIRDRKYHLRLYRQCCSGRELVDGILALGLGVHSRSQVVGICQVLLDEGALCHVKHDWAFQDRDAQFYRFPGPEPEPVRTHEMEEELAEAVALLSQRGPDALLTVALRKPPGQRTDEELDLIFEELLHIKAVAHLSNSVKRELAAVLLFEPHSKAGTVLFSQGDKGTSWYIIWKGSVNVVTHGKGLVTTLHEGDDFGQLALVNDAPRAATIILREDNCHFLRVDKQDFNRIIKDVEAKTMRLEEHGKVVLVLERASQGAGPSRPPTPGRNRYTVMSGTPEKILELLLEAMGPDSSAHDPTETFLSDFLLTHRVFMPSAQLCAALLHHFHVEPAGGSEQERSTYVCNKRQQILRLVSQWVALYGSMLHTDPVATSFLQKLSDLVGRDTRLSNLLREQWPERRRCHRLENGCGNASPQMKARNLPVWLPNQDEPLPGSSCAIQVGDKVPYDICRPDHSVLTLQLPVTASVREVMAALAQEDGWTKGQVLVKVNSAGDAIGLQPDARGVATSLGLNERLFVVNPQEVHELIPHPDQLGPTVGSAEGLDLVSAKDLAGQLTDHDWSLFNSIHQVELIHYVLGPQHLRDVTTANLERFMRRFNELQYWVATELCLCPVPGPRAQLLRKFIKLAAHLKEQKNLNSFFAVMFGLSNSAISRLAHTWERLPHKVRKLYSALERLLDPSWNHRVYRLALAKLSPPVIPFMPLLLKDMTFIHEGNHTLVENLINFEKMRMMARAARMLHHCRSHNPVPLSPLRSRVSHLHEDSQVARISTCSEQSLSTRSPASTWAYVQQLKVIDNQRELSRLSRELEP
# Chain of Dual specificity protein kinase CLK4 (Homo sapiens) (Q9HAZ1 whole entry, looked up): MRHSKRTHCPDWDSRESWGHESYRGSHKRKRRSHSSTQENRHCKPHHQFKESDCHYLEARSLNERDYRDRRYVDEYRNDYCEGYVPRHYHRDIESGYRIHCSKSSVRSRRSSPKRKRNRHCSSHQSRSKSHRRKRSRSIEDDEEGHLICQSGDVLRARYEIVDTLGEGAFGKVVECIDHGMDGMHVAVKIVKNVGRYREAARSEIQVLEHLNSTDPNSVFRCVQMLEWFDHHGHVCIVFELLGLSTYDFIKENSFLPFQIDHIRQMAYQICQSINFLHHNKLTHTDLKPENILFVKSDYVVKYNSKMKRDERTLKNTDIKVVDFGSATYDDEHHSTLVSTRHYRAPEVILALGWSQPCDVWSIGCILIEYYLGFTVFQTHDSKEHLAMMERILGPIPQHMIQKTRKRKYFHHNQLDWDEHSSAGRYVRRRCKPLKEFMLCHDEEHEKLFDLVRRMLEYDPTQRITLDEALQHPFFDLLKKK
# Chain of Rap guanine nucleotide exchange factor 4 (Homo sapiens) (Q8WZA2 whole entry, looked up): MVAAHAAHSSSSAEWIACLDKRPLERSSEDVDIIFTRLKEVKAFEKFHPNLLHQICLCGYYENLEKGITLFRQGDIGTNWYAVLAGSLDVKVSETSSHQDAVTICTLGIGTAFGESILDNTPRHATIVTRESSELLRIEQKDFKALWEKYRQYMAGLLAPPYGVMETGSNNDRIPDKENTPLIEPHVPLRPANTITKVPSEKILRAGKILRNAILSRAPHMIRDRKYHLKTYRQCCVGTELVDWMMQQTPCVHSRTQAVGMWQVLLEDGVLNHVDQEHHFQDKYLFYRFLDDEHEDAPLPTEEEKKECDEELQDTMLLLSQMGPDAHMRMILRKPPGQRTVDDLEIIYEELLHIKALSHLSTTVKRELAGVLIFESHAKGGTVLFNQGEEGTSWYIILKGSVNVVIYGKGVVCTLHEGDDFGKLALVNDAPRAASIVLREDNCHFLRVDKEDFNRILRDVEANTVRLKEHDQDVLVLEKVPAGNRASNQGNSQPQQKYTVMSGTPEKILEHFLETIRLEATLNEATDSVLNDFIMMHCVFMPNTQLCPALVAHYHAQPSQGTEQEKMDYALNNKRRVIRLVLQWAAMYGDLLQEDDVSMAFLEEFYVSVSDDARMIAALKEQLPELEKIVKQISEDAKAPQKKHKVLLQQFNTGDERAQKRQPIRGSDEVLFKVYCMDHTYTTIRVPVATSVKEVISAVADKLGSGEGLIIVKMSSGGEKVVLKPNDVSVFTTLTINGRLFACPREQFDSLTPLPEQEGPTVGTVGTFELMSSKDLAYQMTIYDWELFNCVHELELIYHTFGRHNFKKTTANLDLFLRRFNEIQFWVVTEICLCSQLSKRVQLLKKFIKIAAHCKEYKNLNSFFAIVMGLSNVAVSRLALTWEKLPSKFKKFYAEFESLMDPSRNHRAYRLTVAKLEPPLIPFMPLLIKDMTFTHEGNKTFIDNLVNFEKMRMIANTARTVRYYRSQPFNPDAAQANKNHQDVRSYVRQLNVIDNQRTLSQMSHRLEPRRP
Compound,Potency [1],"activity change, negative = inhibition [2]",Potency [3],"activity change, negative = inhibition [4]","activity, negative = inhibition [5]",Potency [6],Potency [7],Potency [8],Potency [9],Potency [10],Potency [11],outcome [12],Potency [13],Potency [14],Potency [15],Potency [16],Potency [17],Potency [18],Potency [19]
COc1ccccc1CNc1nc(-c2cccnc2)nc2ccccc12,> 11.4 µM,-17.9%,1 µM (active),-5.69%,-25.3%,> 46 µM,inactive,inactive,12.6 µM (active),4.47 µM (active),inactive,inactive,inactive,inactive,,,,,
COc1ccc(CNc2ncncc2-c2ccccc2C)c(OC)c1,> 11.4 µM,,10 µM (active),5.66%,-4.15%,> 46 µM,inactive,inactive,inactive,inactive,inactive,inactive,inactive,inactive,> 46 µM,inactive,0.398 µM (active),inactive,
COCCn1c(=O)c(-c2cccs2)nc2cnc(N3CCOCC3)nc21,> 11.4 µM,-6.06%,,2.93%,-8.84%,> 46 µM,inactive,,inactive,inactive,inactive,inactive,,,> 9.22 µM,inactive,,inactive,inactive
